{"source": "PubChem BioAssay AID651658", "about": "(Broad Institute, 2012)", "note": "Out of some 340,000 compounds screened, about 5,100 (1.5%) were called active.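 Rule for the calls: active = mean Tm shift, scaled 0 neutral to 100 positive control, at about 1.3% or above, every replicate too (limit read from the data); inconclusive = no clear call, values can overlap the other calls; inactive = the rest.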 Only a selection was taken, and actives are over-represented in it overall."}
{"biological_target": "Fibroblast growth factor 22 (Homo sapiens) (UniProt Q9HCT0)", "sequence (Q9HCT0 whole entry, looked up)": "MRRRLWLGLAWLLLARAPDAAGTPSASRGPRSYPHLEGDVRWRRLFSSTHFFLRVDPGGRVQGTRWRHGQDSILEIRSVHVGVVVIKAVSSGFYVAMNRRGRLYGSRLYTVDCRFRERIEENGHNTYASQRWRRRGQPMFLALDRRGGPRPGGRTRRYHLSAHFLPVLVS", "experiment": "binders of human FGF22 protein, primary screen, FGF22 synaptogenesis inhibitor project, biophysical, thermal shift, single point (AID 651658)", "settings": "recombinant FGF22 thermal shift, SYPRO orange fluorescence; at 9.99 µM; hits give high values; percent of sucrose octasulfate shift, DMSO zero"}
{"compound": "C/C=C/c1ccc([C@H]2[C@@H](CO)N3CCCCN(C(=O)c4ccc(F)cc4)C[C@@H]23)cc1", "activity (Tm shift, normalised)": "-0.174% (inactive)"}
{"compound": "COc1ccc(NC(=O)Nc2ccc3c(c2)[C@@H]2C[C@H](CC(=O)N4CCCCC4)O[C@H](CO)[C@@H]2O3)cc1", "activity (Tm shift, normalised)": "-0.385% (inactive)"}
{"compound": "COc1cccc(NC(=O)N2C3CCCC2CC(NC(C)=O)C3)c1", "note": "(stereo not drawn)", "activity (Tm shift, normalised)": "0.301% (inactive)"}
{"compound": "C[C@H](CO)N1C[C@H](C)[C@@H](CN(C)S(=O)(=O)c2cn(C)cn2)Oc2ccc(N(C)C)cc2CC1=O", "activity (Tm shift, normalised)": "0.089% (inactive)"}
{"compound": "CCC(=O)N(C)C[C@@H]1Oc2ncc(C#CCc3ccccc3)cc2C(=O)N([C@H](C)CO)C[C@H]1C", "activity (Tm shift, normalised)": "-0.313% (inactive)"}
{"compound": "CCC(=O)N1CCCCN2[C@H](CO)[C@@H](c3ccc(-c4cccnc4)cc3)[C@H]2C1", "activity (Tm shift, normalised)": "0.191% (inactive)"}
{"compound": "COc1ccc2c(c1)CCc1cn3ncc(C#N)c3nc1-2", "activity (Tm shift, normalised)": "-0.072% (inactive)"}
{"compound": "CN(C(=O)c1cc2c(=O)n3ccccc3nc2s1)C1CCCCC1", "activity (Tm shift, normalised)": "-0.192% (inactive)"}
{"compound": "COc1cc(C(=O)N2CCN(C/C=C/c3ccccc3)CC2)cc(OC)c1C", "activity (Tm shift, normalised)": "0.444% (inactive)"}
{"compound": "COC(=O)c1ccc(CN2CCN(CCCc3ccccc3)C(CCO)C2)cc1", "note": "(stereo not drawn)", "activity (Tm shift, normalised)": "43.7% (active)"}
{"compound": "COc1ccc(/C=C(/NC(=O)c2ccccc2)C(=O)Nc2cccc(C(=O)O)c2)cc1", "activity (Tm shift, normalised)": "-0.131% (inactive)"}
{"compound": "COC(=O)c1cccc(N(CC(=O)NCC2CCCO2)C(=O)CCC(=O)Nc2cc(C)on2)c1", "note": "(stereo not drawn)", "activity (Tm shift, normalised)": "43% (active)"}
{"compound": "COc1ccc(S(=O)(=O)N[C@@H]2CC[C@@H](CC(=O)N3CCC(Cc4ccccc4)CC3)O[C@@H]2CO)cc1", "activity (Tm shift, normalised)": "0.502% (inactive)"}
{"compound": "Cc1noc(C)c1NC(=O)Nc1ccc2c(c1)C(=O)N([C@H](C)CO)C[C@@H](C)[C@@H](CN(C)S(=O)(=O)c1ccc(Cl)cc1)OCCCC[C@H](C)O2", "activity (Tm shift, normalised)": "-0.533% (inactive)"}
{"compound": "C[C@@H]1CN([C@H](C)CO)C(=O)c2cc(NC(=O)Nc3ccc(C(F)(F)F)cc3)ccc2O[C@@H](C)CCCCO[C@@H]1CN(C)Cc1ccc(C(F)(F)F)cc1", "activity (Tm shift, normalised)": "0.296% (inactive)"}
{"compound": "Cc1ccc(S(=O)(=O)N(C)C[C@@H]2OCCCC[C@@H](C)Oc3ccc(NS(=O)(=O)c4ccc(F)cc4)cc3C(=O)N([C@H](C)CO)C[C@H]2C)cc1", "activity (Tm shift, normalised)": "-0.311% (inactive)"}
{"compound": "O=C(C[C@H]1CC[C@@H](NC(=O)c2ccc(F)cc2)[C@@H](CO)O1)NCc1ccncn1", "activity (Tm shift, normalised)": "-0.132% (inactive)"}
{"compound": "O=C(N/N=C/c1c[nH]c2ccccc12)c1cc2ccccc2o1", "activity (Tm shift, normalised)": "2.21% (active)"}
{"compound": "Cc1cc(C)cc(N2C(=O)CSC2c2cccc([N+](=O)[O-])c2)c1", "note": "(stereo not drawn)", "activity (Tm shift, normalised)": "-0.058% (inactive)"}
{"compound": "OCCC1CN(Cc2ccc(Oc3ncccn3)cc2)CCN1CCc1ccccc1", "note": "(stereo not drawn)", "activity (Tm shift, normalised)": "0.032% (inactive)"}
{"compound": "CC1CN(C(=O)COC(=O)c2cccc(NS(=O)(=O)c3ccccc3)c2)CC(C)O1", "note": "(stereo not drawn)", "activity (Tm shift, normalised)": "43% (active)"}
{"compound": "COc1cccc(NC(=O)C[C@H]2CC[C@@H]3[C@@H](COc4ccc(NC(=O)C5CCOCC5)cc4C(=O)N3C)O2)c1", "activity (Tm shift, normalised)": "0.326% (inactive)"}
{"compound": "Cc1ccc(NC(=O)CC(=O)Nc2ccc(C)cc2)cc1", "activity (Tm shift, normalised)": "43.3% (active)"}
{"compound": "Cc1cccc(CN2CCN(C3CN(Cc4cn(Cc5cc(C)cc(C)c5)nn4)S(=O)(=O)C3)CC2)c1", "note": "(stereo not drawn)", "activity (Tm shift, normalised)": "-0.326% (inactive)"}
{"compound": "O=C(NCC(F)(F)F)[C@H]1[C@H](CO)[C@H]2Cn3c(ccc(-c4ccncc4)c3=O)[C@H]2N1Cc1ccncc1", "activity (Tm shift, normalised)": "-0.221% (inactive)"}
{"compound": "NC(=O)Nc1ccc(C(=O)OCC(=O)NC2CCCc3ccccc32)cc1", "note": "(stereo not drawn)", "activity (Tm shift, normalised)": "43% (active)"}
{"compound": "CCC1(C)COC(c2ccc(OC)c(OC)c2)OC1", "note": "(stereo not drawn)", "activity (Tm shift, normalised)": "-0.154% (inactive)"}
{"compound": "CO[C@@H]1CC[C@H]2CCN(C)C(=O)[C@@H](C)CN(C)C(=O)c3cccc(C#N)c3OC[C@@H]1O2", "activity (Tm shift, normalised)": "-0.102% (inactive)"}
{"compound": "COc1ccc(C2=NN(C(=O)c3ccccc3C(=O)O)C(c3ccccc3O)C2)cc1", "note": "(stereo not drawn)", "activity (Tm shift, normalised)": "-0.24% (inactive)"}
{"compound": "COc1ccccc1/C=N/N1CCN(Cc2ccccc2Cl)CC1", "activity (Tm shift, normalised)": "-0.025% (inactive)"}
{"compound": "NS(=O)(=O)c1ccc(NC(=O)COC(=O)CCc2c[nH]c3ccccc23)cc1", "activity (Tm shift, normalised)": "43.3% (active)"}
{"compound": "COc1ccc(C(=O)OCc2cc(=O)n3ccsc3n2)cc1F", "activity (Tm shift, normalised)": "44% (active)"}
{"compound": "Cn1cc(-c2ccccc2)cc(C#N)c1=O", "activity (Tm shift, normalised)": "0.065% (inactive)"}
{"compound": "CC(C)NC(=O)N(C)C[C@H]1OCCCC[C@H](C)Oc2ccc(NC(=O)CCC(F)(F)F)cc2C(=O)N([C@@H](C)CO)C[C@@H]1C", "activity (Tm shift, normalised)": "-0.59% (inactive)"}
{"compound": "Cc1ccc(-c2c[n+](CC(=O)Nc3ccccc3)c3n2CCC3)cc1", "activity (Tm shift, normalised)": "-0.075% (inactive)"}
{"compound": "CC(=O)NCCc1ccc(S(=O)(=O)Nc2ccc(C)c(S(=O)(=O)N3CCOCC3)c2)cc1", "activity (Tm shift, normalised)": "-0.312% (inactive)"}
{"compound": "COC(=O)C[C@@H]1CC[C@@H]2[C@H](COc3ccc(NC(=O)c4cccc(F)c4)cc3C(=O)N2C)O1", "activity (Tm shift, normalised)": "-0.235% (inactive)"}
{"compound": "O=C(C[C@H]1C[C@H]2c3cc(NC(=O)Nc4ccc(C(F)(F)F)cc4)ccc3O[C@H]2[C@@H](CO)O1)NCCc1ccccc1", "activity (Tm shift, normalised)": "0.15% (inactive)"}
{"compound": "C[C@H](NC(=O)C[C@H]1CC[C@H]2[C@@H](COC[C@H](O)CN2C(=O)Nc2cccc(Cl)c2)O1)c1ccccc1", "activity (Tm shift, normalised)": "0.797% (inactive)"}
{"compound": "C[C@@H]1CN([C@@H](C)CO)C(=O)c2cc(NC(=O)Nc3ccc4c(c3)OCO4)ccc2O[C@@H](C)CCCCO[C@@H]1CN(C)S(=O)(=O)c1cccs1", "activity (Tm shift, normalised)": "0.586% (inactive)"}
{"compound": "C[C@@H]1CN([C@@H](C)CO)C(=O)c2cc(NC(=O)CCCCCC(=O)Nc3ccccc3N)ccc2O[C@@H](C)CCCCO[C@@H]1CN(C)CC1CCCCC1", "activity (Tm shift, normalised)": "-0.209% (inactive)"}
{"compound": "Cc1cc(C(=O)Nc2ccc3c(c2)C(=O)N(C)[C@@H]2CC[C@H](CC(=O)NC4CCCC4)O[C@@H]2CO3)no1", "activity (Tm shift, normalised)": "0.414% (inactive)"}
{"compound": "O=C(CSCc1ccc([N+](=O)[O-])cc1)Nc1cccc(C(=O)Nc2ccccc2C(=O)O)c1", "activity (Tm shift, normalised)": "-0.059% (inactive)"}
{"compound": "C[C@H](CO)N1C[C@H](C)[C@H](CN(C)C(=O)Nc2ccc(F)cc2)OCCCC[C@H](C)Oc2ccc(NC(=O)CCC(F)(F)F)cc2C1=O", "activity (Tm shift, normalised)": "-0.451% (inactive)"}
{"compound": "COc1cc(OC)cc(-c2nc(=S)n3ccsc3n2)c1", "activity (Tm shift, normalised)": "43.5% (active)"}
{"compound": "CC(=O)NC[C@@H]1[C@@H](c2ccccc2)[C@@H](CO)N1C(=O)Cc1cccnc1", "activity (Tm shift, normalised)": "1.29% (active)"}
{"compound": "C[C@@H](O)C#Cc1ccc([C@H]2[C@@H](CO)N3CCCCN(S(=O)(=O)c4ccccc4)C[C@@H]23)cc1", "activity (Tm shift, normalised)": "-0.117% (inactive)"}
{"compound": "CC(C)NC(=O)N(C)C[C@@H]1Oc2c(NC(=O)c3nc4ccccc4s3)cccc2C(=O)N([C@H](C)CO)C[C@H]1C", "activity (Tm shift, normalised)": "29.2% (active)"}
{"compound": "CCC1([N+](=O)[O-])COC(c2ccc(C(C)C)cc2)OC1", "note": "(stereo not drawn)", "activity (Tm shift, normalised)": "0.068% (inactive)"}
{"compound": "Cc1cc(C(=O)O)ccc1[N+](=O)[O-]", "activity (Tm shift, normalised)": "0.06% (inactive)"}
{"compound": "O=C(O)c1ccc(/C=N/NC(=S)NCc2ccccc2)cc1", "activity (Tm shift, normalised)": "0.16% (inactive)"}
{"compound": "Cc1ccc2[nH]cc(CCNC(=O)C3CCCCC3)c2c1", "activity (Tm shift, normalised)": "-0.161% (inactive)"}
{"compound": "COCCn1c(Cc2cccn2C)nnc1SCC(=O)Nc1nccs1", "activity (Tm shift, normalised)": "0.285% (inactive)"}
{"compound": "O=C(c1ccncc1)N1CC2(C1)[C@@H](c1ccccc1)[C@H](CO)N2C(=O)c1ccncc1", "activity (Tm shift, normalised)": "-0.088% (inactive)"}
{"compound": "CC(=O)N1CCN(C(=O)C2(NC(=O)Nc3ccc(C)cc3)CCCCC2)CC1", "activity (Tm shift, normalised)": "-0.042% (inactive)"}
{"compound": "CC(C)NC(=S)N1CCN(S(C)(=O)=O)CC1", "activity (Tm shift, normalised)": "-0.113% (inactive)"}
{"compound": "COc1ccc(NC(=O)CCNS(=O)(=O)c2ccc3c(c2)c(=O)n(C)c(=O)n3C)cc1OC", "activity (Tm shift, normalised)": "-0.132% (inactive)"}
{"compound": "C[C@@H]1CN([C@H](C)CO)C(=O)c2cc(NC(=O)Nc3cccc4ccccc34)ccc2O[C@H]1CN(C)C(=O)Nc1ccccc1", "activity (Tm shift, normalised)": "-0.15% (inactive)"}
{"compound": "CN1CCN(/N=C/c2ccc(-c3ccc([N+](=O)[O-])cc3)o2)CC1", "activity (Tm shift, normalised)": "42.9% (active)"}
{"compound": "Cc1ccc(S(=O)(=O)NCCC(=O)Nc2ccc(C)c(Cl)c2)cc1C", "activity (Tm shift, normalised)": "1.75% (active)"}
{"compound": "Cc1cc(C)cc(OCC(=O)NNC(=O)CCN2C(=O)c3ccccc3C2=O)c1", "activity (Tm shift, normalised)": "43.2% (active)"}
{"compound": "N#C[C@@H]1[C@@H](c2ccccc2)[C@@H](CO)N1C(=O)c1cc(Cl)cc(Cl)c1", "activity (Tm shift, normalised)": "-0.146% (inactive)"}
{"compound": "COc1ccc(CNC(=O)C2CCN(S(C)(=O)=O)CC2)cc1", "activity (Tm shift, normalised)": "43.4% (active)"}
{"compound": "C(=N\\Nc1ccc2ccccc2n1)/c1ccc2c(c1)OCO2", "activity (Tm shift, normalised)": "41.5% (inactive)"}
{"compound": "COC(=O)c1ccc(NC(=S)NN2CCOCC2)cc1", "activity (Tm shift, normalised)": "43.4% (active)"}
{"compound": "COc1ccc2c(C)cc(SCC(=O)NCC3CCCO3)nc2c1", "note": "(stereo not drawn)", "activity (Tm shift, normalised)": "0.011% (inactive)"}
{"compound": "CC1(C)CC(=O)C(CC(=O)N2CCC(Cc3ccccc3)CC2)C(=O)C1", "activity (Tm shift, normalised)": "41.9% (inactive)"}
{"compound": "C[C@@H]1CCCCO[C@H](CN(C)Cc2ccccc2)[C@@H](C)CN([C@H](C)CO)C(=O)c2cc(NC(=O)Cc3ccccc3)ccc2O1", "activity (Tm shift, normalised)": "0.467% (inactive)"}
{"compound": "O=C(Nc1cccc2ccccc12)c1[nH]c(-c2ccccc2)c2c1C(=O)N(C1CC1)C2=O", "activity (Tm shift, normalised)": "-0.298% (inactive)"}
{"compound": "Cc1cc(C)c(-c2c(O)c3ccccc3n(C)c2=O)c(C)c1", "activity (Tm shift, normalised)": "-0.131% (inactive)"}
{"compound": "CCCNC(=O)N1[C@H](C#N)[C@@H](c2ccccc2)[C@H]1CO", "activity (Tm shift, normalised)": "0.065% (inactive)"}
{"compound": "O=C(NCC[C@H]1CC[C@@H](NC(=O)c2cnccn2)[C@H](CO)O1)Nc1ccc(Cl)cc1", "activity (Tm shift, normalised)": "0.223% (inactive)"}
{"compound": "Cc1ccc(S(=O)(=O)N(C)C[C@@H]2Oc3ccc(NC(=O)c4ccncc4)cc3CC(=O)N([C@H](C)CO)C[C@H]2C)cc1", "activity (Tm shift, normalised)": "-0.013% (inactive)"}
{"compound": "CSc1ccc(/C=N/N2CCN(Cc3ccccc3Cl)CC2)cc1", "activity (Tm shift, normalised)": "43.3% (active)"}
{"compound": "Cc1ccc(C(=O)Nc2nc3ccc(Cl)cc3s2)o1", "activity (Tm shift, normalised)": "0.029% (inactive)"}
{"compound": "CCCNC(=O)N(C)C[C@@H]1Oc2cc(-c3ccccc3)ccc2S(=O)(=O)N([C@H](C)CO)C[C@H]1C", "activity (Tm shift, normalised)": "-0.206% (inactive)"}
{"compound": "COc1ccc2c3c([nH]c2c1)[C@H](CO)N(C(=O)c1ccccc1)CC31CN(C(=O)Nc2cccc(F)c2)C1", "activity (Tm shift, normalised)": "0.15% (inactive)"}
{"compound": "COc1ccc2c3c(n(C)c2c1)[C@H](CO)N(CC1CC1)CC31CCN(C(=O)c2ccccc2)CC1", "activity (Tm shift, normalised)": "-0.078% (inactive)"}
